For 27 molecules, growth results are on record in PubChem BioAssay (NCI).

Values joined by “and” are separate entries in the source; they are usually repeats but may differ in a detail not shown here. Equal values may be shown once. About 83,000 compounds went through this panel and 20% of them were active in at least one assay; those are over-represented in the sample as a whole.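 For each line, cells grew in 96-well plates with the test compound present at a single concentration for 48 hours.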 Active and inactive are the calls of the source. Rule for the calls: active = growth percent below 10; inactive = the rest.

In this assay the test system is HL-60(TB) leukemia. Put plainly: NCI-60 one-dose screen, 48 h (100 = growth as untreated, 0 = no growth, -100 = all killed). The settings on record: 10 µM unless noted.
Take `O=[N+]([O-])C=C(c1ccccc1)c1ccccc1`: the growth was 60.2% (inactive). For the molecule `COc1ccc2cc3[n+](cc2c1OC)CCc1cc2c(cc1-3)OCO2`, the growth was 75.4% (inactive) and 70.1% (inactive).

With `Nc1c(Br)cc(Br)c2c1[nH]c(=O)c1ccccc12`, the growth was 89.8% (inactive). For `COc1ccc(Nc2ncccc2C(=O)NCc2cn(Cc3cccc(Oc4ccccc4)c3)nn2)cc1`, the growth is 32.1% (inactive). Turning to `O=S(=O)(c1ccc(N/N=C\c2ccccc2)cc1)c1ccc(N/N=C/c2ccccc2)cc1`, the growth was 94.8% (inactive). For `COc1cccc(C2CC(c3cc(OC)c(OC)c(OC)c3)=NN2)c1` (configuration not stated) the value was 55.1% (inactive); for `COc1cc(NCC(=O)Nc2cc(Nc3ccc(C)cc3)ncn2)c(Cl)c(OC)c1Cl`, 77.2% (inactive); for `O=C(Nc1ccc(N2CCNCC2)cc1)c1[nH]ncc1Nc1cc(C2CC2)ncn1`, 67.9% (inactive). Consider `CCOC(=O)C1=C(C)n2nc(CC#N)c(C#N)c2NC1c1ccc(Cl)cc1` (configuration not stated), for which the growth was 105% (inactive).

Take `Cc1cc(C(=O)NN)c(C#N)c(=O)[nH]1`: the growth was 111% (inactive). `CC(=O)O[C@@H]1CCN2C(=O)N(C)c3ccccc3[C@@H]2C1`: the growth is 101% (inactive). Regarding `O=C1c2ccccc2C(=O)c2c1ccc1[nH]c(CCl)nc21`, the growth was -37.4% (active). As to `Cc1cccc(NC(=O)N/C(N)=N/c2nc(C)c(C)s2)c1`, the growth was 19.5% (inactive).

On to `COc1ccc(CN2C(=O)/C(=C\C(=O)c3ccc(OCCN4CCCCC4)cc3)c3ccccc32)cc1`, for which the growth was 20% (inactive).

With `COc1ccc(-c2cc(-c3ccc(Cl)cc3)nc(SCCCCCCC(=O)NO)n2)cc1OC`, the growth was 19% (inactive).

With `Cc1[nH]c2ccc(F)cc2c1CCNC(=O)C1CCN(C(=O)c2ccccc2)CC1`, the growth is 102% [25 µM] (inactive). `COc1ccc(C2C=C(c3ccc(Cl)c(Cl)c3)N=C3SC(C)=CN32)cc1OC` (configuration not stated): the growth is 63.3% (inactive). Regarding `Cn1c2nc3ccccc3c-2nc2ccccc21`, the growth is 88.8% (inactive) and 55.2% (inactive). Under `O=[N+]([O-])c1cccc(N=C(Nc2cccc([N+](=O)[O-])c2)c2ccccc2)c1` stands 102% (inactive); under `C=C1[C@@H](O)C[C@H]2C(C)(C)C[C@H](Cl)C[C@]2(C)[C@H]1C[C@H](O)[C@H]1CC(=O)NC1=O`, -26% (active). For `O=C(/C=C/c1ccc(Cl)s1)c1ccc(Cl)s1`, the growth is 119% (inactive) and 111% (inactive). Under `CN1CCN(c2ccc3nc(-c4ccc(OCCCCN5CCN(CCCCN6C(=O)c7cccc8cccc(c78)C6=O)CC5)cc4)[nH]c3c2)CC1` stands 16.6% (inactive); under `CN(C)c1ccc2nc3ccc(=[N+](C)C)cc-3sc2c1`, 0.249% (active) and -38.6% (active) and 19.8% (inactive). On to `CCNC(=S)NNC(=O)c1cc2ccc1CCc1ccc(cc1)CC2`, for which the growth is 100% (inactive).

With `CCN(CC)CCOc1ccc(C(=C(C)c2ccc(Cl)cc2)c2ccc(OCCN(CC)CC)cc2)cc1`, the growth was -55.5% (active).

As to `O=C1NC(c2ccc(Cl)c(Cl)c2)=C/C1=C\c1ccccc1`, the growth is 94.1% (inactive). For `CCCCCCCOc1c(OC)cc(C2CC(=O)Nc3c2c(C)nn3-c2nc3ccccc3[nH]2)cc1OC` (configuration not stated) the value was 10.5% (inactive).
